Hit rate of the full screen: of about 5,500 compounds, about 2,000 (36%) were called active. Roughly 18% stayed inconclusive and do not appear here. No stated cut-off is given here; in the data, active means normalized growth mostly below about 0.91 (no sharp cut-off); inconclusive means no clear call, values can overlap the other calls; inactive means mostly above about 0.92. This is one part of the list.
Experiment: chemical genetic growth profiling, strain panel (AID 1159580);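 further: tested at 20 µM; growth read once vehicle control cultures reached saturation at 30 °C; 1 = growth at the plate median or of vehicle wells; lower values mean less growth of the strain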
Settings: growth OD
[1] = S. cerevisiae deletion strains, locus YPL241C, strain CIN2, active compounds read low

Measured: normalized growth

Cc1ccc(C(C)C)c(O)c1C(=O)O
active: S. cerevisiae deletion strains, locus YDL185W, strain tfp1, active compounds read low 0.784 | S. cerevisiae deletion strains, locus YER155C, strain BEM2, active compounds read low 0.914 | S. cerevisiae deletion strains, locus YGL078C, strain dbp3, active compounds read low 0.859 | S. cerevisiae deletion strains, locus YHR094C, strain hxt1, active compounds read low 0.923 | S. cerevisiae deletion strains, locus YIL125W, strain kgd1, active compounds read low 0.808 | S. cerevisiae deletion strains, locus YJL168C, strain set2, active compounds read low 0.921 | S. cerevisiae deletion strains, locus YKL068W, active compounds read low 0.82 | S. cerevisiae deletion strains, locus YKL085W, strain MDH1 (second series), active compounds read low 0.83 | S. cerevisiae deletion strains, locus YKL085W, strain MDH1, active compounds read low 0.83 | S. cerevisiae deletion strains, locus YLR102C, strain apc9, active compounds read low 0.918 | S. cerevisiae deletion strains, locus YML124C, strain tub3, active compounds read low 0.929 | S. cerevisiae deletion strains, locus YNL250W, strain rad50, active compounds read low 0.848 | S. cerevisiae deletion strains, locus YNL271C, strain bni1, active compounds read low 0.831 | S. cerevisiae deletion strains, locus YNL298W, strain CLA4, active compounds read low 0.842 | S. cerevisiae deletion strains, locus YOR144C, strain elg1, active compounds read low 0.928 | S. cerevisiae deletion strains, locus YPR119W, strain clb2, active compounds read low 0.918 | S. cerevisiae deletion strains, locus YPR141C, strain kar3, active compounds read low 0.797 | S. cerevisiae deletion strains, locus YPR163C, strain tif3, active compounds read low 0.908
inactive: S. cerevisiae deletion strains, locus YAL013W, strain DEP1, active compounds read low 0.993 | S. cerevisiae deletion strains, locus YBR021W, strain FUR4, active compounds read low 0.912 | S. cerevisiae deletion strains, locus YBR229C, strain ROT2, active compounds read low 0.986 | S. cerevisiae deletion strains, locus YCL029C, strain bik1, active compounds read low 0.951 | S. cerevisiae deletion strains, locus YDL035C, strain GPR1, active compounds read low 0.997 | S. cerevisiae deletion strains, locus YDL074C, strain BRE1, active compounds read low 0.998 | S. cerevisiae deletion strains, locus YDL101C, strain DUN1, active compounds read low 0.999 | S. cerevisiae deletion strains, locus YDL134C, strain PPH21, active compounds read low 0.998 | S. cerevisiae deletion strains, locus YDL192W, strain arf1, active compounds read low 0.95 | S. cerevisiae deletion strains, locus YDR101C, strain arx1, active compounds read low 0.971 | S. cerevisiae deletion strains, locus YDR162C, strain NBP2, active compounds read low 0.977 | S. cerevisiae deletion strains, locus YDR318W, strain mcm21, active compounds read low 0.96 | S. cerevisiae deletion strains, locus YDR388W, active compounds read low 0.935 | S. cerevisiae deletion strains, locus YDR502C, strain sam2, active compounds read low 0.957 | S. cerevisiae deletion strains, locus YEL061C, strain CIN8, active compounds read low 0.981 | S. cerevisiae deletion strains, locus YER110C, active compounds read low 0.959 | S. cerevisiae deletion strains, locus YER167W, strain BCK2, active compounds read low 0.973 | S. cerevisiae deletion strains, locus YGL086W, strain mad1, active compounds read low 0.975 | S. cerevisiae deletion strains, locus YGL248W, strain PDE1, active compounds read low 0.995 | S. cerevisiae deletion strains, locus YGR078C, strain PAC10, active compounds read low 1 | S. cerevisiae deletion strains, locus YGR135W, strain pre9, active compounds read low 0.975 | S. cerevisiae deletion strains, locus YGR252W, strain gcn5, active compounds read low 0.919 | S. cerevisiae deletion strains, locus YHR030C, strain SLT2, active compounds read low 0.97 | S. cerevisiae deletion strains, locus YHR079C, strain IRE1 (second series), active compounds read low 0.936 | S. cerevisiae deletion strains, locus YHR129C, strain ARP1, active compounds read low 0.965 | S. cerevisiae deletion strains, locus YHR200W, strain rpn10, active compounds read low 0.945 | S. cerevisiae deletion strains, locus YIL066C, strain RNR3, active compounds read low 1.01 | S. cerevisiae deletion strains, locus YIL073C, strain SPO22, active compounds read low 1 | S. cerevisiae deletion strains, locus YIR030C, strain dcg1, active compounds read low 0.949 | S. cerevisiae deletion strains, locus YJL095W, strain BCK1, active compounds read low 0.992 | S. cerevisiae deletion strains, locus YJL134W, strain LCB3, active compounds read low 0.955 | S. cerevisiae deletion strains, locus YJL187C, strain SWE1 (second series), active compounds read low 1.01 | S. cerevisiae deletion strains, locus YJR043C, strain POL32, active compounds read low 0.981 | S. cerevisiae deletion strains, locus YJR075W, strain HOC1, active compounds read low 0.998 | S. cerevisiae deletion strains, locus YKL009W, strain mrt4, active compounds read low 0.897 | S. cerevisiae deletion strains, locus YKL190W, strain CNB1, active compounds read low 0.987 | S. cerevisiae deletion strains, locus YKR001C, strain vps1, active compounds read low 0.917 | S. cerevisiae deletion strains, locus YLR039C, strain RIC1, active compounds read low 0.943 | S. cerevisiae deletion strains, locus YLR058C, strain SHM2, active compounds read low 0.995 | S. cerevisiae deletion strains, locus YLR262C, strain YPT6, active compounds read low 0.986 | S. cerevisiae deletion strains, locus YLR268W, strain sec22, active compounds read low 0.96 | S. cerevisiae deletion strains, locus YLR330W, strain CHS5, active compounds read low 0.947 | S. cerevisiae deletion strains, locus YLR342W, strain FKS1 (second series), active compounds read low 0.973 | S. cerevisiae deletion strains, locus YLR371W, strain rom2, active compounds read low 0.94 | S. cerevisiae deletion strains, locus YLR418C, strain cdc73, active compounds read low 0.946 | S. cerevisiae deletion strains, locus YML016C, strain PPZ1, active compounds read low 0.977 | S. cerevisiae deletion strains, locus YML032C, strain rad52, active compounds read low 0.959 | S. cerevisiae deletion strains, locus YMR078C, strain ctf18, active compounds read low 0.916 | S. cerevisiae deletion strains, locus YMR223W, strain ubp8, active compounds read low 0.972 | S. cerevisiae deletion strains, locus YMR263W, strain SAP30, active compounds read low 0.989 | S. cerevisiae deletion strains, locus YMR307W, strain GAS1, active compounds read low 0.967 | S. cerevisiae deletion strains, locus YNL067W, strain RPL9B, active compounds read low 0.997 | S. cerevisiae deletion strains, locus YNL128W, strain TEP1, active compounds read low 1.01 | S. cerevisiae deletion strains, locus YNL233W, strain BNI4, active compounds read low 0.993 | S. cerevisiae deletion strains, locus YNL307C, strain MCK1, active compounds read low 0.928 | S. cerevisiae deletion strains, locus YNR052C, strain pop2, active compounds read low 0.951 | S. cerevisiae deletion strains, locus YOL006C, strain TOP1, active compounds read low 0.977 | S. cerevisiae deletion strains, locus YOL012C, strain htz1 1.59 | S. cerevisiae deletion strains, locus YOL147C, strain pex11, active compounds read low 0.937 | S. cerevisiae deletion strains, locus YOR061W, strain CKA2, active compounds read low 0.989 | S. cerevisiae deletion strains, locus YOR069W, strain VPS5, active compounds read low 0.974 | S. cerevisiae deletion strains, locus YOR136W, strain idh2, active compounds read low 0.979 | S. cerevisiae deletion strains, locus YOR184W, strain ser1, active compounds read low 0.962 | S. cerevisiae deletion strains, locus YOR316C, strain cot1, active compounds read low 0.93 | [1] 0.971 | S. cerevisiae deletion strains, locus YPR167C, strain met16, active compounds read low 0.936 | S. cerevisiae deletion strains, strain wtn01, active compounds read low 0.955 | S. cerevisiae strains, strain wild type, active compounds read low 0.988

NCCCP(=O)(O)O
inactive: S. cerevisiae deletion strains, locus YAL040C, strain CLN3, active compounds read low 1.04 | S. cerevisiae deletion strains, locus YCL061C, strain MRC1 (second series), active compounds read low 0.998 | S. cerevisiae deletion strains, locus YDR150W, strain NUM1, active compounds read low 1.01 | S. cerevisiae deletion strains, locus YDR363W, strain ESC2, active compounds read low 0.956 | S. cerevisiae deletion strains, locus YER002W, strain NOP16, active compounds read low 0.981 | S. cerevisiae deletion strains, locus YGR229C, strain SMI1, active compounds read low 0.984 | S. cerevisiae deletion strains, locus YNL175C, strain NOP13, active compounds read low 0.978 | S. cerevisiae deletion strains, locus YNL197C, strain WHI3, active compounds read low 0.979 | S. cerevisiae deletion strains, locus YNL224C, strain SQS1, active compounds read low 1 | S. cerevisiae deletion strains, locus YOR083W, strain WHI5 (second series), active compounds read low 0.98 | S. cerevisiae deletion strains, locus YPL055C, strain LGE1, active compounds read low 1.02 | [1] 0.995

Source: PubChem BioAssay AID1159580 (chemical genetic matrix, 2015)
